Data taken from paper PMC4336329 (PLoS ONE, 2015).
The campaign covered roughly 310,000 compounds. About 14,000 (4.5%) showed an effect of 50% or more. The effect is printed as a negative number. Shown is part of a subset that was picked to be rich in strong results.

Molecular target: human ether-à-go-go-related gene (hERG) potassium channel (human, UniProt Q12809)
Test: primary screen, population patch clamp on CHO cells stably expressing hERG; higher = less effect of the substance
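Note: peak tail current of the secondary pulse compared with the same well before compound.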

Sequence of human ether-à-go-go-related gene (hERG) potassium channel (Q12809 whole entry, looked up): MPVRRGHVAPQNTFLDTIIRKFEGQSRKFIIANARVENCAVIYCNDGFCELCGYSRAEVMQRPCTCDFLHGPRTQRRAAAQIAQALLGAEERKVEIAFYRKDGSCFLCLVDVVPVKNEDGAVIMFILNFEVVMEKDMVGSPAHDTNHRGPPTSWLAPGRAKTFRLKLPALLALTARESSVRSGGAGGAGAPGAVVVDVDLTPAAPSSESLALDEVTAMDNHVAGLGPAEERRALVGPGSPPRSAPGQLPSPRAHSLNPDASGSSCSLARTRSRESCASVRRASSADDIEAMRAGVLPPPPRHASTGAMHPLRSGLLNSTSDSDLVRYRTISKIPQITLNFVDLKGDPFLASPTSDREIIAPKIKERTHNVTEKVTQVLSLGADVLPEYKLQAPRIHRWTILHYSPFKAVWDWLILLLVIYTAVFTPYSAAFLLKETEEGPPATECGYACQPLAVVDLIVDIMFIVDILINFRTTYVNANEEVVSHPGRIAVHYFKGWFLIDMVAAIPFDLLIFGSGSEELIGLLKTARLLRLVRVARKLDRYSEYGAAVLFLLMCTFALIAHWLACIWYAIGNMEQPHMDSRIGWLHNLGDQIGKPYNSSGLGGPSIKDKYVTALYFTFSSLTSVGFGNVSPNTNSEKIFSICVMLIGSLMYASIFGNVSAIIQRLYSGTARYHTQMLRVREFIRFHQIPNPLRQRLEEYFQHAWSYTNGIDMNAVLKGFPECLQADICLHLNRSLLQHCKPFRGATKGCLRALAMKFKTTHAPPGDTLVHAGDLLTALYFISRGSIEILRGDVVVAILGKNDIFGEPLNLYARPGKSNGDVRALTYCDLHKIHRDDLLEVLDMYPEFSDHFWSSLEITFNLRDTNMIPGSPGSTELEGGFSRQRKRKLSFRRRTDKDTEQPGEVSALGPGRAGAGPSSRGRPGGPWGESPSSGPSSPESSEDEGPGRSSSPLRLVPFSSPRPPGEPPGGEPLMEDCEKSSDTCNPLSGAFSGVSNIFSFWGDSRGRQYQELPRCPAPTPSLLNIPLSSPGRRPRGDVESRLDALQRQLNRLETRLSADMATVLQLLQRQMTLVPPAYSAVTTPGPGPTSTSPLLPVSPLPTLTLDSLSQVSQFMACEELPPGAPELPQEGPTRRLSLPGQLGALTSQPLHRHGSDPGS

| Compound | hERG current change (%, negative = inhibition) at 10uM [%] |
| --- | --- |
| O=C(CSc1nnc(C2CC2)n1CC1CCCO1)Nc1cccc(Cl)c1 (centres unmarked) | -56.1 |
| Cn1c(C(=O)NCCC2=CCCCC2)cc2c(=O)n3ccccc3nc21 | 19.7 |
| CCOC(=O)CSC1=C(C#N)C(c2ccc(C)cc2)C(C(=O)OC)C(=O)N1 (centres unmarked) | -4.56 |
| Cc1ccc(-n2ncc3c2CCCC3NC(=O)c2csnn2)cc1C (centres unmarked) | -33.2 |
| C=CCNC(=O)CN1CCC(n2nnc3cc(C(F)(F)F)ccc32)CC1 | -50.7 |
| COC(=O)c1oc2nc(C)cc(C)c2c1N | -4.33 |
| COc1ccc2[nH]c3c(N4CCN(Cc5ccc6c(c5)OCO6)CC4)ncnc3c2c1 | -18.8 |
| COc1ccc(NC(=O)c2ccccc2Cl)cc1NC(=O)CN1CCOCC1 | -5.99 |
| CCCCC1C2=C(CC(C)(C)CC2=O)OC2=C1C(=O)CC(C)(C)C2 | -9.48 |
| CCOc1ccc(C(=O)C2CCN(C(=O)c3ccc([N+](=O)[O-])cc3)CC2)cc1 | -79.9 |
| COCCCNC(=S)N1CCC(NC(=O)c2ccco2)CC1 | -4.82 |
| CCc1ccc(CN2CCCC(CNC(=O)c3cc(OC)cc(OC)c3)C2)cc1 (centres unmarked) | -69.9 |
| CCOC(=O)C1(Cc2ccccc2)CCN(Cc2csc(C(C)=O)c2)CC1 | -24.2 |
| O=C(C(Cc1ccccc1)n1cccc1)N1CCCCCC1 (centres unmarked) | 12.1 |
| Nc1ccc([N+](=O)[O-])cc1C(=O)NNC(=O)c1ccco1 | 25.9 |
| COCCC(=O)N1CCCC(CCC(=O)NCc2ccc(F)c(F)c2)C1 (centres unmarked) | 22.8 |
| COc1cc(C2C(C(=O)c3ccco3)=C(O)C(=O)N2CC2CCCO2)ccc1O (centres unmarked) | 2.25 |
| COc1ccc(NC(=O)CN2CCN(c3ccc(Cl)cc3)CC2)c(OC)c1 | -12.7 |
| Cc1ccc2nsnc2c1S(=O)(=O)N1CCN(CCc2ccccc2)CC1 | -42.6 |
| CCCC/C(O)=C1\C(=O)CC(C)(C)CC1=NCCCCCC(=O)O | 7.59 |
| COc1ccccc1N1CCN(CC(O)COc2cccc3ccccc23)CC1.Cl.O (centres unmarked) | -61 |

| Compound | hERG current change (%, negative = inhibition) at 10uM [%] |
| --- | --- |
| Cc1ccc2nc(C)c(C)nc2c1N | 8.1 |
| CCC(Oc1ccccc1)C(=O)NC1CCCCCC1 (centres unmarked) | -0.406 |
| COc1ccc(C(CNC(=O)c2cccc(S(=O)(=O)Nc3ccccc3OC)c2)N2CCOCC2)cc1 (centres unmarked) | -46.1 |
| O=C(COC(=O)C1CC(=O)N(c2nc(-c3ccccc3)cs2)C1)c1ccccc1 (centres unmarked) | 26.9 |
| COC(=O)c1ccccc1C(=O)N1CCOCCN(C(=O)c2ccccc2C(=O)OC)CCOCC1 | 0.0748 |
| CCOC(=O)c1ccc(S(=O)(=O)N2CCN(C(C)=O)CC2)cc1 | 0.122 |
| Cc1nn(-c2ccccc2)c(N2CCCC2)c1/C=N/NC(=O)c1ccccc1O | -2.88 |
| CN(C)CCCN(C(=O)COc1ccccc1)c1nc2cc3c(cc2s1)OCO3.Cl | -65.4 |
| COc1cnc(-c2ccccn2)nc1Oc1ccc(Cl)cc1 | -0.157 |
| COc1ccc(C)cc1NC(=O)C(=O)N/N=C(\C)CC(=O)Nc1cccnc1 | 2.77 |
| O=C(NCCSc1ccc(Cl)cc1)c1ccc(CN2CCOCC2)cc1 | -58.5 |
| Br.CN(/N=C/c1ccncc1)C1=NCCN1 | 5.06 |
| CCOC(=O)C1CCCN(CCSc2ccc(C)cc2)C1.Cl (centres unmarked) | -28.3 |
| C/C(Cl)=C/Cn1c(NCCN(C)C)nc2c1c(=O)n(C)c(=O)n2C | -26.9 |
| COC(=O)c1ccc(C(C(=O)NCc2ccccc2)N(Cc2ccco2)C(=O)c2cnccn2)cc1 (centres unmarked) | -25.4 |
| CCCCC(NC(=O)c1cccc(Br)c1)C(=O)O (centres unmarked) | 9.42 |
| O=C(c1ccccc1Oc1ccc([N+](=O)[O-])cc1)N1CCOCC1 | -52 |
| C=CCn1c(SCC(=O)NC(=O)c2cccc([N+](=O)[O-])c2)nnc1-c1ccccc1F | -15.5 |
| COc1c(Cl)cc(C(=O)NN)cc1Cl | 0.95 |
| CC(C)c1ccc(Nc2nc(Cl)nc(Cl)n2)cc1 | 19.1 |
